# High-throughput results as filed in PubChem BioAssay.
# JMJD2E inh: qHTS Assay for Inhibitors of Human Jumonji Domain Containing 2E (JMJD2E); Lysine-specific demethylase 4E (Homo sapiens), B2RXH2; JMJD2E catalytic domain, FDH-coupled NADH fluorescence (FDH is formaldehyde dehydrogenase); Potency, µM (titrated, usually from 57.1 µM), without a hit: top-dose activity change, negative = inhibition, hits mostly inhibitors; 230,000 tested, 1.6% active; AID 2147, 2009; active means well fitted inhibition curve with a large enough effect, not every such curve was filed as active; inconclusive means small, poorly fitted or top-dose-only effect, or another doubt; inactive means no such curve, though single readings can be large or run the other way;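 further: potency means the concentration at half of the fitted maximal effect; 0% = wells with enzyme and -100% = buffer wells without enzyme; nearly all actives have a fitted effect of over 50% in size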
# Target sequence (B2RXH2 1-337 limits assumed): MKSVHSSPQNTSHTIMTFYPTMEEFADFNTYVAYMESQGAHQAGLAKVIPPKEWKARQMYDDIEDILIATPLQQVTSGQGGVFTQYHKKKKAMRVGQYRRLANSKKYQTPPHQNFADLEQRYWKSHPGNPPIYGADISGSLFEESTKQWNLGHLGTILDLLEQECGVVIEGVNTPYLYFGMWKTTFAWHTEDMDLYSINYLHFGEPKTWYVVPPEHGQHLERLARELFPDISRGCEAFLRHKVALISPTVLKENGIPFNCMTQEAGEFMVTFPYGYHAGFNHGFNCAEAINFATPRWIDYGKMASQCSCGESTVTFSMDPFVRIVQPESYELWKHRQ
# Sfp inh: qHTS Assay for Inhibitors of Bacillus subtilis Sfp phosphopantetheinyl transferase (PPTase); Biochemical Sfp PPTase activity, qHTS; Potency, µM, inactives show largest response in the series, negative = inhibition, most hits filed as inhibitors; 310,000 tested, 3.5% active; AID 1490, 2009;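 further: the enzyme is Sfp with the accession as filed and its product quenches rhodamine fluorescence; potency means the concentration at half of the fitted maximal effect; 0% = enzyme reaction without inhibitor and -100% = no enzyme wells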
#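 Fluorescence-quenching assay with 15 nM Sfp, 5 uM rhodamine-CoA and 12.5 uM BHQ-2-labelled ybbR peptide in pH 7.6 Hepes/MgCl2 buffer. Enzyme was pre-incubated with compound for 15 min at room temperature. Rate was taken from the 30-min fluorescence change (525/598 nm).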
# Tau ThT inhib: qHTS for Inhibitors of Tau Fibril Formation, Thioflavin T Binding; recombinant tau K18 P301L, heparin-induced fibrillization, ThT fluorescence; 270,000 tested, 2.1% active; Potency, µM (series often up to 57.4 µM), without a hit: at the highest dose activity, negative = inhibition, actives largely listed as inhibitors; Microtubule-associated protein tau (Homo sapiens), P10636; further: potency means the concentration at half of the fitted maximal effect; nearly all actives have a fitted effect of over 55% in size
# Target sequence (P10636 561-689 P618L limits assumed): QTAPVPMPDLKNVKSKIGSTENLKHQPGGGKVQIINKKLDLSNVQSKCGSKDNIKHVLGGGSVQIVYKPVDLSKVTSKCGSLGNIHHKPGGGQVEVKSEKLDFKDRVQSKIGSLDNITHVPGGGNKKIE
#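 Recombinant human tau K18 fragment […] carrying P301L, 15 uM unlabeled plus 0.24 uM Alexa 594-labeled, was fibrillized with 20 uM heparin in 100 mM sodium acetate pH 7 for 6 hr at 37 C; 30 uM ThT fluorescence read after 1 hr.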
# Tau FP inhib: qHTS for Inhibitors of Tau Fibril Formation, Fluorescence Polarization. Microtubule-associated protein tau (Homo sapiens), P10636. K18 P301L tau heparin fibrillization, Alexa594 FP, 6 h. Potency, µM (series often up to 57.7 µM), inactives show at the top dose activity, negative = inhibition, usual class: inhibitors. 280,000 tested, 0.39% active; further: potency means the concentration at half of the fitted maximal effect; nearly all actives have a fitted effect of over 55% in size
#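 Quantitative HTS format: compounds meet 15 uM recombinant K18 P301L tau and Alexa 594-tau tracer in 100 mM sodium acetate pH 7; 20 uM heparin triggers fibrillization at 37 C over 6 hr; FP gives the signal.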
# Tau fluor counter: Counterscreen qHTS for Inhibitors of Tau Fibril Formation, Fluorescence Polarization; tau K18 P301L (four-repeat tau fragment) Alexa594 fluorescence, heparin fibrillization; 280,000 tested, 0.93% active; AID 1463, 2008; Potency, µM (highest dose often 57.7 µM), without a hit: top-dose activity change, negative = decrease; further: potency means the concentration at half of the fitted maximal effect; nearly all actives have a fitted effect of over 55% in size
#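 Human K18 P301L tau (15 uM unlabeled plus 0.24 uM Alexa 594-labeled, final) in 100 mM sodium acetate pH 7 was mixed with compound and 20 uM heparin and incubated 6 hr at 37 C.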
# Coupling enz: qHTS Assay for Inhibitors of Fructose-1,6-bisphosphate Aldolase from Giardia Lamblia: Coupling assay counterscreen | coupling enzyme system counterscreen, AmpLite Red fluorescence | activity change, negative = inhibition, % at 58.2 µM, hits read low | 290,000 tested, 0.67% active; in the data active means activity change below about -30%
#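 Fluorescence at 525 nm excitation and 598 nm emission measured inhibition of the coupled detection system without aldolase. Compounds (at 57.5 uM final) were preincubated 10 min at room temperature with coupling enzyme reagent before a 20 min substrate/AmpLite Red step.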
# An asterisk follows results filed as active; u = inconclusive; x = no result shown; [ ] = another dose, or the depositor's remark. Sampled rows, rich in hits. Any-hit rate of the full collection: about 5.3%. Unless noted, the call rests on the fitted dose curve; in most records, active means well fitted curve in the direction sought with a large enough effect; inconclusive means small, poorly fitted or top-dose-only effect, or another doubt; inactive means no such curve, though single readings can be large; an effect the other way counts as inactive or inconclusive. Unless noted, on the % scale 0 is the no-effect control and ±100 the full control effect.
SMILES,JMJD2E inh,Sfp inh,Tau ThT inhib,Tau FP inhib,Tau fluor counter,Coupling enz
Nc1ncnc(Sc2ccccc2)c1[N+](=O)[O-],-1%,6%,u,-4%,u,5
Cc1ccc(-c2c[n+](Cc3ccc(Cl)cc3)c3n2CCC3)cc1,1%,19%,-4%,-10%,-5%,1
O=C1CC(/C=C/c2ccc([N+](=O)[O-])cc2)=Nc2ccccc2N1,u,22µM*,4µM*,6%,u,-5
CCN(CC)CCOC(=O)C(Cc1cccc2ccccc12)CC1CCCO1 (centres undefined),22µM*,-24%,-17%,2%,-22%,1
Cc1ccc(-c2c3c(=O)n(C)c(=O)n(C)c3c3c(C(F)(F)F)nc4ccccc4n23)cc1,x,x,-3%,-11%,-19%,x
CN(c1ccc(C(=O)NCCSCc2ccco2)cc1)S(C)(=O)=O,10%,35µM*,u,-4%,-6%,-11
O=C1CC[C@@H](C(=O)N[C@@H](Cc2cnc[nH]2)C(=O)N[C@@H](Cc2c[nH]c3ccccc23)C(=O)N[C@@H](CO)C(=O)N[C@@H](Cc2ccc(O)cc2)C(=O)O)N1,x,27%,x,x,x,0
Cc1csc(NC(=O)Cn2nc(C)c([N+](=O)[O-])c2C)n1,3%,14%,-1%,3%,0%,1
CCN(CC)Cc1c(NC(=O)c2ccc(OC)cc2)sc2c1CCCC2,x,x,u,9%,u,x
CN(C)S(=O)(=O)c1ccc(C(=O)NCCSc2ccccc2)cc1,-3%,29%,19%,7%,16%,-10
C[n+]1ccc(/C=N/Nc2nc(Cl)c(C#N)c(Cl)c2Cl)cc1,1%,4%,13µM*,-5%,11µM*[quencher],-1
CCC(C)c1ccc(-n2c(=O)c3ccccc3n3c(=S)[nH]nc23)cc1 (centres undefined),x,u,x,x,x,-1
CC1(C)CC(=O)C2=C(C1)Nc1ccccc1N=C2,u,40µM*,u,-13%,-25%,-27
CC(C)=NNc1cc([N+](=O)[O-])cc2c1C(=O)N(C)S2=O (centres undefined),-17%,16µM*,u,-16%,2%,-2
COC(=O)c1c(NC(=O)/C=C/C(=O)O)sc(C)c1-c1ccc(C)cc1,11%,5%,-11%,6%,5%,14
Fc1ccc(Nc2nc(NCc3ccco3)c3ccccc3n2)cc1,u,13µM*,u,u,u,0
Cc1cc(=O)[nH]c(N2CCCC2)n1,2%,13%,-4%,-1%,1%,-5
CCCC1=NN(c2ccc([N+](=O)[O-])cc2)C(=O)/C1=C/N(C)C,6%,79µM*,u,1%,-16%,-8
Cc1[nH]nc2c1C(c1ccc(-c3ccccc3C#N)o1)C(C#N)=C(N)O2 (centres undefined),u,22µM*,16µM*,-1%,-29%,-24
Cc1cc(=S)[nH]c(=S)[nH]1,-3%,45µM*,-7%,-4%,-11%,-2
CCCCNC(=O)CCCCn1c(=S)[nH]c2c([nH]c3ccc(OC)cc32)c1=O,0%,6%,2%,-6%,-3%,-1
COc1ccc(/C=C/C2=CCN(Cc3ccc(OC)cc3)CC2)cc1,28µM*,4%,-21%,2%,-8%,5
CCCCC/C=C\C\C=C/C=C/C=C/[C@@H](SCC(N)C(=O)NCC(=O)O)[C@@H](O)CCCC(=O)O (some centres undefined),12%,-16%,-6%,u,-9%,-6
Nc1nc(-c2nn(Cc3ccccc3F)c3ncccc23)ncc1C1CC1,x,15%,x,x,x,0
O=C(Nc1ccc(-n2ccc(C(F)(F)F)n2)cc1)Nc1cccc(Cl)c1,-2%,15%,13%,3.5µM*,u,-1
SMILES,JMJD2E inh,Sfp inh,Tau ThT inhib,Tau FP inhib,Tau fluor counter,Coupling enz
Cc1nc2cnc(N3CCN(C)CC3)nc2n(Cc2ccc(F)cc2)c1=O,x,10%,x,x,x,6
CCOC(=S)SCc1cn2ccccc2n1,-19%,50µM*,u,u,-16%,0
CC1(C)Cc2c(sc3ncnc(N)c23)CO1,-7%,16%,-9%,-5%,-3%,0
CC1=C(C(=O)N2CCOCC2)C(c2ccc(C)cc2)NC(=S)N1 (centres undefined),-2%,50µM*,-3%,6%,-2%,3
Cc1cccc(NNC(N)=S)c1,-3%,14µM*,u,u,-9%,-1
COC(=O)CC1C(C)(C)C(O)C2CC3=C4C=C(OC)OC(c5ccoc5)[C@]4(C)CCC3[C@@]1(C)C2=O (some centres undefined),-3%,-17%,0%,3%,-1%,0
CC(C)S(=O)(=O)c1csc(NC(=O)Nc2cc(Cl)ccc2Cl)c1Cl,0%,-1%,2%,22µM*,u,-15
CCNc1ncc2nc(CCc3ccccc3)c(=O)n(C)c2n1,x,-5%,x,x,x,1
Cc1ccc(S(=O)(=O)N2CCN(C(=O)c3ccc(N4CCCCC4)c([N+](=O)[O-])c3)CC2)cc1,x,13%,x,x,x,2
COC(=O)c1cnc(N2CCN(c3ccccc3F)CC2)c2ccccc12,x,x,u,-4%,-30%,x
CCn1c(C)cc(/C=C2\NC(=O)N(CC(=O)Nc3cccc(C)c3)C2=O)c1C,u,-6%,u,-6%,u,3
CC(=O)NC1=NC(=O)/C(=C/c2cn(C(C)=O)nc2-c2ccccc2)S1,6%,28µM*,28µM*,u,-22%,2
CC[N+](CC)(CC)CCOc1ccc(/C=C\c2ccccc2)cc1,25µM*,u,-13%,3%,-6%,1
Cc1ccc(Cn2nc(C)c(NC(=O)CSc3nc4c(c(C(F)(F)F)n3)CCc3ccccc3-4)c2C)cc1,0%,10%,5%,-4%,-3%,0
COc1cc(C(=S)N2CCC(C(N)=O)CC2)ccc1O,10%,20µM*,5%,3%,-1%,3
OCC(O)CS (centres undefined),x,15%,x,x,x,x
